Bioassay records as filed in PubChem.
HT1080 IDH1KD tx = HT-1080 IDH1 knockdown cell toxicity (counter line) | HT-1080 IDH1 knockdown viability, ATP luminescence, 48 h | Potency, µM (titrated, usually from 46.1 µM), inactives show at the highest dose activity, negative = toxicity, most hits filed as cytotoxic | actives 2% (n = 360,000) | AID 686971;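 also: potency is read from the fitted curve at half-maximal effect; 0% = DMSO wells and -100% = cell-free medium wells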
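% activity derives from luminescence (CellTiter-Glo), normalised to DMSO and no-cell wells. HT-1080-IDH1KD cells, 750/well, had 48 h compound exposure at 37 °C.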
ELG1 repair inh = ELG1-dependent DNA repair inhibition; HEK293T ELG1-luciferase reporter, luminescence, 16 h; DNA damage induced by 5-fluorouridine; Potency, µM (top dose mostly 46.1 µM), for inactives: at the top dose activity change, negative = inhibition, hits mostly inhibitors; actives 2.3% (n = 330,000); AID 504467; also: potency is read from the fitted curve at half-maximal effect; nearly all actives have a fitted effect of over 55% in size
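DMSO vehicle served as the neutral condition. Each well held 2,000 cells given 5-fluorouridine plus compound; after 16 hr at 37 °C/5% CO2, ONE-Glo was added and luciferase measured 30 min later.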
IL-1B inflam inh = blocks inflammasome-driven IL-1 beta release. THP-1 LPS/ATP IL-1B secretion, AlphaLISA, 16 h; active compounds read low. activity change, % at 57.5 µM. actives 4.7% (n = 360,000). AID 743279; in the data active = activity change below about -50%; inconclusive = mostly about -30% to -49%
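Secreted IL-1B measured by AlphaLISA bead assay after 16 h compound exposure of THP-1 cells; compounds (final up to 57.5 uM) added 1 h before LPS (250 ng/mL) and ATP (1.25 mM) stimulation; lower signal means less secretion.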
TDP1 cell noCPT = qHTS for Inhibitors of human tyrosyl-DNA phosphodiesterase 1 (TDP1): qHTS in cells in absence of CPT | Potency, µM (top dose mostly 46.2 µM), for inactives: at the highest dose activity change, negative = growth inhibition, actives largely listed as inhibitors | AID 686978, 2013 | actives 15% (n = 420,000) | DT40 Tdp1-/- hTDP1 cells, no CPT, ATP luminescence, 48 h; also: potency is read from the fitted curve at half-maximal effect; nearly all actives have a fitted effect of over 55% in size
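Chicken DT40 Tdp1-/- cells complemented with human TDP1, screened without camptothecin (DMSO vehicle only), 400 cells/well. Compounds pin-transferred, cells incubated at 37 °C for at least 48 hr. Growth read as ATP-dependent luminescence (CellTiter-Glo, 30 min at RT).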
HT1080-NT tox = kills 2HG-producing HT-1080-NT fibrosarcoma cells; Potency, µM (doses to about 46.1 µM), for the others: at the highest dose activity, negative = less viability, actives largely listed as cytotoxic; AID 686970; actives 1.6% (n = 360,000); HT-1080-NT fibrosarcoma viability, CellTiter-Glo ATP luminescence, 48 h;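 also: NT is the 2HG producing partner of a matched IDH1 knockdown line; potency is read from the fitted curve at half-maximal effect; 0% = DMSO-treated cells and -100% = media-only wells without cells; nearly all actives have a fitted effect of over 55% in size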
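HT-1080-NT; 750 cells/well; 5% FBS RPMI; 48 h compound, 37 degrees C; CellTiter-Glo luminescence; curve fitting and curve-class assignment.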
DT40 TDP1 CPT = growth inhibition of DT40 Tdp1-/-;hTDP1 cells with camptothecin (screen for TDP1 inhibitors); chicken DT40 Tdp1-/-;hTDP1 cells + 20 nM CPT, ATP luminescence, 48 h; actives 12% (n = 420,000); Potency, µM (highest dose often 46.2 µM), for the others: at the top dose activity change, negative = growth inhibition, hits mostly inhibitors; also: potency is read from the fitted curve at half-maximal effect; nearly all actives have a fitted effect of over 55% in size
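Cell growth measured by CellTiter-Glo luminescence after a minimum 48 h, 37 C compound exposure with 20 nM CPT in Tdp1-knockout DT40 cells stably expressing hTDP1, seeded 400/well; qHTS titration format.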
Starred values were filed as active, the others as inactive; i = inactive; ? = inconclusive; nt = not tested or not shown. This is a sample that favours compounds with a hit; in the whole collection about 19% have one here. Unless noted, calls follow the shape of the dose curve; as a rule, active = well fitted curve in the direction sought with a large enough effect; inconclusive = small, poorly fitted or top-dose-only effect, or another doubt; inactive = no such curve, though single readings can be large; an effect the other way counts as inactive or inconclusive. Unless noted, % is scaled to controls: 0 for no effect and ±100 for the full control effect.

SMILES | HT1080 IDH1KD tx | ELG1 repair inh | IL-1B inflam inh | TDP1 cell noCPT | HT1080-NT tox | DT40 TDP1 CPT
CCn1c(SCC(=O)N2CCCc3ccccc32)nc2cccnc21 | 0% | ? | -4 | 18µM* | 6% | ?
COc1ccccc1C(=O)COC(=O)C1CCN(S(=O)(=O)c2ccccc2)CC1 | 6% | nt | 0 | 8% | 1% | -25%
CCC1=NN(C(=O)c2ccc(Br)cc2)C(O)(c2ccccc2)C1 (stereo not given) | -29% | 0% | -20 | 6.5µM* | 0% | 5.8µM*
COc1ccccc1-c1cnc(C(O)c2cccc(CN3CCCCC3)c2)[nH]1 (stereo not given) | 4% | nt | 31 | -12% | 4% | 1%
O=C1c2cccc3c([N+](=O)[O-])ccc(c23)C(=O)N1CCc1ccccn1 | -16% | 0% | -21 | 5.2µM* | 2% | 13µM*
Cc1cc(NC(=O)c2ccccc2)n(-c2nc3ccccc3[nH]2)n1 | 8% | -9% | -2 | -7% | 11% | ?
O=C(CSc1ncnc2c1cnn2-c1ccc(F)cc1)NC1CCCC1 | 22% | 1% | i | 21µM* | 14% | 18µM*
COc1cccc(NC(=O)c2cc(C(=O)Nc3cccc(OC)c3)n(C)n2)c1 | -2% | 13µM* | -16 | ? | -18% | ?
O=c1[nH][nH]c2c1[C@H](C1CCCC1)O[C@H](CCc1ccccc1)C2 | -1% | nt | ? | 18µM* | 13% | 21µM*
Cn1c(=O)c(C(=O)c2ccc(S(C)(=O)=O)c(Cl)c2Cl)c(O)c2ccccc21 | 1% | nt | 22 | ? | 2% | ?
O=C(Nc1ccc(F)cc1)NC1CCCc2ccccc21 (stereo not given) | -5% | -1% | 25 | -2% | -1% | -25%
COc1ccc(/C=N/n2cc(-c3ccccc3)nc2N)cc1 | -12% | 11% | 9 | 5.2µM* | -14% | 3.3µM*
CCNc1ncc2nc(-c3ccc(Cl)cc3)c(=O)n(Cc3ccc(F)cc3)c2n1 | nt | nt | nt | -11% | nt | ?
CCc1ccc(-c2cc(C(=O)Nn3cnnc3)c3ccccc3n2)cc1 | 14µM* | ? | 26 | 13µM* | 10µM* | 7.3µM*
Cc1ccc(C(=O)Nc2ccc3oc(-c4cc(Br)ccc4Cl)nc3c2)cc1 | nt | nt | nt | ? | nt | 23µM*
Cc1ccc(S(=O)(=O)NCCNC(=O)c2cc(OCC(F)(F)F)ccc2OCC(F)(F)F)cc1 | -19% | 6% | 17 | -3% | -17% | -16%
O=C1C(Cl)=C(NCCc2ccccc2)C(=O)N1CCc1ccccc1 | 0% | ? | -19 | -27% | -1% | -5%
Cc1ccc(S(=O)(=O)CCC(=O)NCCN2C(=O)S/C(=C/c3ccc(F)cc3)C2=O)cc1 | -2% | -4% | -62* | 18µM* | -12% | 23µM*
CC(C)c1ccc(NC(=O)C2(C)Cc3c(-c4ccc(N(C)C)cc4)ccnc3O2)cc1 (stereo not given) | 28% | nt | -19 | 16µM* | 17% | ?
CCOc1ccc(C(=O)NCCn2cc(SCC(=O)Nc3ccccc3)c3ccccc32)cc1 | nt | nt | nt | 23µM* | nt | ?
Cc1nn(Cc2c(F)c(F)c(F)c(F)c2F)c(C)c1NC(=O)c1cccc(COc2ccc(Cl)cc2)c1 | 4% | ? | -6 | 7.3µM* | 6% | 10µM*
CCN(CC)CC(O)COC(c1ccccc1)c1ccccc1 (stereo not given) | 3% | 8% | ? | 14% | 2% | -29%
CCN(C(=O)CO/N=C/c1ccc(OC)cc1OC)c1c(N)n(Cc2ccccc2)c(=O)[nH]c1=O | 8% | 5% | -13 | 2% | 6% | -7%
CN(Cc1ccco1)C(=O)c1ccc2c(c1)N(Cc1ccccc1F)C(=O)c1ccccc1S2 | nt | nt | nt | ? | nt | 21µM*
O=C(NC1CCCC1)C(c1cccnc1)N(Cc1ccccc1F)C(=O)c1csnn1 (stereo not given) | 1% | 8% | 7 | 0% | 2% | 3%
COc1cccc(Nc2nc(C(N)C3CCCCC3)cs2)n1 (stereo not given) | 16µM* | nt | 0 | 23µM* | ? | ?
